We go through 11 compounds from PubChem BioAssay (NCATS).

Test [1] addresses Catechol O-methyltransferase (Homo sapiens) (UniProt P21964). In words: Confirmatory Screen for Target Class Profiling of Small Molecule Inhibitors of Methyltransferases (AID 1745852; calls by dose curve; further: potency means the concentration at half of the fitted maximal effect; on activity change, negative = inhibition: on the % scale 0 is the no-effect control and ±100 the full control effect). To be noted: MTase-Glo luminescence, SAH detection, recombinant enzyme; measured here: COMT max response; stronger effect = lower value.
The target of test [2] is Guanidinoacetate N-methyltransferase (Homo sapiens) (UniProt Q14353). The test is described as above. To be noted: MTase-Glo luminescence, SAH detection, recombinant enzyme; activity change, negative = inhibition: at 57.3 µM (top of the series) unless noted.
For test [3], the target named is Nicotinamide N-methyltransferase (Homo sapiens) (UniProt P40261). The test is described as above. The note with it: MTase-Glo luminescence, SAH detection, recombinant enzyme; measured here: NNMT max response; stronger effect = lower value.
Chain of Nicotinamide N-methyltransferase (Homo sapiens) (P40261 whole entry, looked up): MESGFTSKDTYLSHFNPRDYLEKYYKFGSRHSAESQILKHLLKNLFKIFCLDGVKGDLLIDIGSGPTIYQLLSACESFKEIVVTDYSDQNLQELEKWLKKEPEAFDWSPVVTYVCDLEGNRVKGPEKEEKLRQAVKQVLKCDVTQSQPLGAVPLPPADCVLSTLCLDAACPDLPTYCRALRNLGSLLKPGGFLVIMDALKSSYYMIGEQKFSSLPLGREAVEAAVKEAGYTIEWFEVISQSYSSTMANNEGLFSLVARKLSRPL
Test [4] addresses Phenylethanolamine N-methyltransferase (Homo sapiens) (UniProt P11086). Described as above. The note with it: MTase-Glo luminescence, SAH detection, recombinant enzyme; measured here: PNMT max response; stronger effect = lower value.
Test [5] addresses Glutathione peroxidase 1 (Homo sapiens) (UniProt P07203). Kind of test: Primary qHTS Assay for Inhibitors of Recombinant Selenoprotein Glutathione Peroxidase 1 (GPX1) (AID 1845191). Further: nearly all actives have a fitted effect of over 65% in size. On activity, negative = inhibition: on the % scale 0 is the no-effect control and ±100 the full control effect. The note with it: recombinant GPX1, GR-coupled NADPH fluorescence, 15 min; series mostly up to 48.8 µM. The method in brief: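 GR-coupled assay: compounds preincubated 30 min at room temperature with GPX1, then reaction started with CHP; final 10 nM GPX1, 1 mM GSH, 0.5 mM CHP, 0.5 mM NADPH, 100 nM GR, 0.01% BSA, pH 7.5 Tris buffer. NADPH fluorescence (340/450 nm) read at 0 and 15 min.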
A general note: In qHTS, concentration-response curves come from the screen itself.

Test [6] deals with Phospholipid hydroperoxide glutathione peroxidase GPX4 (Homo sapiens) (UniProt P36969). In words: Primary qHTS Assay for Inhibitors of Recombinant Selenoprotein Glutathione Peroxidase 4 (GPX4) (AID 1845192). Further: nearly all actives have a fitted effect of over 65% in size. On activity change, negative = inhibition: on the % scale 0 is the no-effect control and ±100 the full control effect. To be noted: recombinant GPX4, GR-coupled NADPH fluorescence, 15 min; series mostly up to 50 µM. In short, it runs like this:
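GR-coupled assay: recombinant GPX4 preincubated 30 min with compound at room temperature; final 200 nM GPX4, 1 mM GSH, 0.5 mM cumene hydroperoxide, 0.5 mM NADPH, 100 nM GR, 0.01% BSA, pH 7.5 Tris. NADPH fluorescence (340/450 nm) read at 0 and 15 min.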

The subject of test [7] is Nanoluciferase (engineered Oplophorus gracilirostris luciferase). Kind of test: Primary Nanoluciferase (NLuc) qHTS assay for identification of artifact compounds. (AID 1845222).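 Further: 0% = DMSO and -100% = no enzyme.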 To be noted: NLuc-conditioned medium, Nano-Glo luminescence, 5 min; series mostly up to 54.1 µM. The method in brief: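 Diluted conditioned medium from NLuc-expressing S16 cells treated with compounds for 15 min at room temperature, then Nano-Glo substrate added; luminescence read after 5 min. Percent inhibition versus no-enzyme and DMSO controls fitted to 4-parameter Hill equation.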

Test [8] in a line: Primary redox qHTS assay for identification of artifact compounds. (AID 1845223). The note with it: Amplex Red/HRP redox cycling with DTT, fluorescence; series mostly up to 53.8 µM. In short, it runs like this: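 Amplex Red (25 uM) and HRP (250 mU/mL) in HBSS, with compounds for 15 min, then 250 uM DTT for 30 min, room temperature, dark. Fluorescence 525/598 nm read; normalized to DMSO and 10 uM DA3003; Hill fit.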

Test [9] can be described thus: Quantitative High-Throughput drug screen in 47 multiple myeloma cell lines against the NCATS MIPE library collection: FR4_PLB cell viability assay (AID 1918924; further: potency means the concentration at half of the fitted maximal effect; nearly all actives have a fitted effect of over 35% in size). To be noted: FR4_PLB myeloma cells viability, CellTiter-Glo ATP, 48 h; series mostly up to 45.8 µM. The method in brief: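 Myeloma cell lines, 500 cells per well, exposed to MIPE 4.0 library compounds for 48 h at 37C, 5% CO2. Viability from ATP by CellTiter-Glo luminescence; normalised to DMSO (100%) and media-only (0%) wells.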
In general terms: Cellular ATP, detected with luciferase, serves as a proxy for viable cell number.

Test [10] can be described thus: NCATS anti-infectives library activity on HEK293 viability as a counter-qHTS vs the C. elegans viability qHTS (AID 1745854).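 Further: HEK293 cells exposed to compounds for 24 hr before the viability read.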 Further: potency means the concentration at half of the fitted maximal effect. The note with it: HEK293 viability counter-screen; series mostly up to 41.8 µM. In short, it runs like this: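 HEK293 cells (1,500/well) exposed 24 hr at 37C to 1:5 titrations, up to 41.7 uM final; counter-screen to a C. elegans viability qHTS. Viability by CellTiter-Glo luminescence after 10 min at room temperature; digitonin as control.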

The target of test [11] is Luciferin 4-monooxygenase (Photinus pyralis) (UniProt P08659). In words: Primary firefly luciferase (FLuc) qHTS assay for identification of artifact compounds. (AID 1845220). Further: nearly all actives have a fitted effect of over 60% in size.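 On activity change, negative = inhibition: plate controls were DMSO vehicle for no effect and no enzyme for full effect.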 The note with it: purified firefly luciferase, luminescence, 5 min; series mostly up to 54.1 µM. The method in brief:
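D-luciferin and ATP (10 uM each, final) in Tris acetate buffer pH 7.6 were incubated with compounds for 15 min at room temperature. The reaction was started with 10 nM Photinus pyralis luciferase and luminescence read after 5 min. Percent inhibition was fitted to a 4-parameter Hill equation.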

Test [12] is described as follows: Primary fluorescence-based thiol-reactive (MSTI) qHTS assay for identification of artifact compounds. (AID 1845221). Further: nearly all actives have a fitted effect of over 65% in size. Further: potency means the concentration at half of the fitted maximal effect.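 On activity change, negative = thiol reactive: thiol-reactive compounds lower the probe fluorescence signal.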 The note with it: MSTI thiol-reactivity probe, 1 h; series mostly up to 53.8 µM. In short, it runs like this: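 MSTI probe at 4 uM final in 2% DMSO/PBS pH 7.4; compounds, 1 h at room temperature in dark. Fluorescence Ex/Em 525/598 nm, normalised to Acetyl-MSTI and MSTI, fitted to 4-parameter Hill.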

Several values for one entry are separate records, joined by “and”; a condition that tells them apart may be missing. Equal entries are not always repeated. Records with an inconclusive call do not appear. Activity calls are given as the source filed them. Unless noted, the call rests on the fitted dose curve; in most records, active means well fitted curve in the direction sought with a large enough effect; inconclusive means small, poorly fitted or top-dose-only effect, or another doubt; inactive means no such curve, though single readings can be large; an effect the other way counts as inactive or inconclusive.

Chain of Phospholipid hydroperoxide glutathione peroxidase GPX4 (Homo sapiens) (P36969 whole entry, looked up): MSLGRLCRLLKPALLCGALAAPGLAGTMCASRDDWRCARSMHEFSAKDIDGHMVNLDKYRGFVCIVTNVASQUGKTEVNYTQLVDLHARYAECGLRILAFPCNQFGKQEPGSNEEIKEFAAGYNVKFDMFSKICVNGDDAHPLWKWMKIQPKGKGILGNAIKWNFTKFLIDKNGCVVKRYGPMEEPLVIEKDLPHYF
Chain of Phenylethanolamine N-methyltransferase (Homo sapiens) (P11086 whole entry, looked up): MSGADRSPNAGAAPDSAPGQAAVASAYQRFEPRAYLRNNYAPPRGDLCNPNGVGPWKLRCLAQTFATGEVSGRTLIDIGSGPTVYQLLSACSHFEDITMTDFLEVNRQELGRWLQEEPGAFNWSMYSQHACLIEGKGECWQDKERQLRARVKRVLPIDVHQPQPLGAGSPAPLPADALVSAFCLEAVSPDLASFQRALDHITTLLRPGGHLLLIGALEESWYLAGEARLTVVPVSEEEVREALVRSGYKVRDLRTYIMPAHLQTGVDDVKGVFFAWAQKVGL
Chain of Catechol O-methyltransferase (Homo sapiens) (P21964 whole entry, looked up): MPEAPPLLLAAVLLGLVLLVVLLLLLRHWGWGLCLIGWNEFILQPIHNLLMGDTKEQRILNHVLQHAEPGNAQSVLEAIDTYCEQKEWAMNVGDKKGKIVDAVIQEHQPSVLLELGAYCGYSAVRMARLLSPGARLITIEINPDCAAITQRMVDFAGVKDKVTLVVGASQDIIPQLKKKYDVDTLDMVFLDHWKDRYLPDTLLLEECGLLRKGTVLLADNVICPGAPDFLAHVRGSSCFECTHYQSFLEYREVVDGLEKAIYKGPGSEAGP
Chain of Glutathione peroxidase 1 (Homo sapiens) (P07203 whole entry, looked up): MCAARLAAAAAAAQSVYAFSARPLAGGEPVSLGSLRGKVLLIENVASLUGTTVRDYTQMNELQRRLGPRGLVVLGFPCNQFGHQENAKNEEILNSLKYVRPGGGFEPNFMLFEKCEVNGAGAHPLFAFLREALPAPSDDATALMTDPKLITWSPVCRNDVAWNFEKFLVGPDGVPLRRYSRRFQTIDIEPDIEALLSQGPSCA

For `C=CCn1c(=O)c2cnc(Nc3ccc(N4CCN(C)CC4)cc3)nc2n1-c1cccc(C(C)(C)O)n1`, the activity was -20.7% in test [1], -8.48% in test [3] and -20.6% in test [4]. Also, in test [2], the activity change, negative = inhibition is -6.72%. In addition, the Potency entry in test [5], in [6], in test [7] and in [8] was “inactive” in each case. Further, in test [9], the Potency is 0.132 µM (active).

On to `Nc1ccccc1NC(=O)c1ccc(CNc2nccc(-c3cccnc3)n2)cc1`, for which the activity in test [1] was -14%; in [3] it was -33.2%; in test [4], -7.44%. Besides, the activity change, negative = inhibition in test [2] was -1.06%. The Potency entry in test [10], in test [5], in test [6], in test [11], in [12] and in test [8] was “inactive” each time.

Turning to `NC1(Cc2ccc(Cl)cc2)CCN(c2ncnc3[nH]ccc23)CC1`, the activity is -4.59% in test [1], -26.7% in [3] and -31.7% in test [4]. In test [2], the activity change, negative = inhibition is 0.429%. Further, the Potency entry in [5], in [6], in test [11], in test [12] and in test [8] was “inactive” in each case.

Turning to `Nc1nc(NCCNc2ncc(-n3ccnc3)c(-c3ccc(Cl)cc3Cl)n2)ccc1[N+](=O)[O-]`, the activity in test [1] is -0.828%; in test [3], -47.1%; in [4] it was -4.53%. For the same compound, the activity change, negative = inhibition in [2] came to 0%. The Potency entry in test [5], in test [6], in [11], in test [12] and in test [8] was “inactive” each time. In test [9], the Potency was 13.2 µM (active).

Turning to `C=CC(=O)Nc1cccc(Oc2nc(Nc3ccc(N4CCN(C)CC4)cc3)ncc2Cl)c1`, the activity was -18% in test [1], -51.9% in test [3] and -14.3% in [4]. Also, the figures for the Potency in test [2] and in test [12] were 27.1 µM (active) and 1.89 µM (active), respectively. In addition, the Potency result in test [5], in test [6], in test [11], in test [7] and in test [8] was “inactive” each time.

For the compound `COc1cc(C(C)C)c2c(c1)S(=O)(=O)N(COc1cc(=O)n3cccc(OCCN4CCCCC4)c3n1)C2=O`, the Potency result in test [5] and in test [6] was “inactive” in each case.

For `COc1c(OCCCN2CCOCC2)ccc2c3n(c(=NC(=O)c4cnc(N)nc4)nc12)CCN3`, in [5], the activity, negative = inhibition was -31.4% [at 9.52 µM] (inactive) and 3.3% [at 9.52 µM] (inactive); the outcome was “inactive [at 9.52 µM]”. In addition, in test [6], the activity change, negative = inhibition is -4.71% [at 9.73 µM] (inactive) and -19.4% [at 9.73 µM] (inactive); the outcome was “inactive [at 9.73 µM]”. Also, the activity change, negative = inhibition in [11] is -4.27% [at 11.6 µM] (inactive). Moreover, the activity change, negative = thiol reactive in [12] was 32.5% [at 11.5 µM] (inactive). In addition, the redox activity (% of DA3003) in test [8] is -6.72% [at 11.5 µM] (inactive). In addition, the Potency in test [9] is 2.88 µM (active).

With `CC(C)Nc1cc(C(F)(F)F)cc2nc(NC(=O)c3cccnc3)nn12`, the Potency result in [5], in test [6], in test [11], in test [12], in [7] and in [8] was “inactive” throughout.

As for `O=C(NCCS(=O)(=O)c1ccc(C(F)(F)F)cn1)c1ccc(Cl)cc1`, the Potency entry in test [5] and in [6] was “inactive” in each case.

As to `COc1cccc2c(NCc3ccccc3)nc(-n3c(N)nc4ccccc43)nc12`, the Potency in [10] is 7.08 µM (active); in test [9] it was 6.62 µM (active). Further, the Potency entry in test [5], in test [6] and in test [8] was “inactive” throughout.

`NCC(=O)Nc1ccc(-n2nc(C(F)(F)F)cc2-c2ccc3c(ccc4ccccc43)c2)cc1`: the Potency entry in [5], in [6], in test [11], in test [12], in test [7] and in test [8] was “inactive” throughout.
